Key:
Assay in all cases: log2 ratio of Biotin-Ahx-Ub-VS probe labelling (fragment/DMSO); higher = less target engagement (more negative = stronger competition), active = hit call of the paper (q ≤ 0.05, log2 ratio ≤ -1)
Conditions in all cases: compound concentration: 200 uM; treatment time: 3 h
[1] = biological target: T1, USP19 (UniProt O94966)
T1 sequence (whole entry): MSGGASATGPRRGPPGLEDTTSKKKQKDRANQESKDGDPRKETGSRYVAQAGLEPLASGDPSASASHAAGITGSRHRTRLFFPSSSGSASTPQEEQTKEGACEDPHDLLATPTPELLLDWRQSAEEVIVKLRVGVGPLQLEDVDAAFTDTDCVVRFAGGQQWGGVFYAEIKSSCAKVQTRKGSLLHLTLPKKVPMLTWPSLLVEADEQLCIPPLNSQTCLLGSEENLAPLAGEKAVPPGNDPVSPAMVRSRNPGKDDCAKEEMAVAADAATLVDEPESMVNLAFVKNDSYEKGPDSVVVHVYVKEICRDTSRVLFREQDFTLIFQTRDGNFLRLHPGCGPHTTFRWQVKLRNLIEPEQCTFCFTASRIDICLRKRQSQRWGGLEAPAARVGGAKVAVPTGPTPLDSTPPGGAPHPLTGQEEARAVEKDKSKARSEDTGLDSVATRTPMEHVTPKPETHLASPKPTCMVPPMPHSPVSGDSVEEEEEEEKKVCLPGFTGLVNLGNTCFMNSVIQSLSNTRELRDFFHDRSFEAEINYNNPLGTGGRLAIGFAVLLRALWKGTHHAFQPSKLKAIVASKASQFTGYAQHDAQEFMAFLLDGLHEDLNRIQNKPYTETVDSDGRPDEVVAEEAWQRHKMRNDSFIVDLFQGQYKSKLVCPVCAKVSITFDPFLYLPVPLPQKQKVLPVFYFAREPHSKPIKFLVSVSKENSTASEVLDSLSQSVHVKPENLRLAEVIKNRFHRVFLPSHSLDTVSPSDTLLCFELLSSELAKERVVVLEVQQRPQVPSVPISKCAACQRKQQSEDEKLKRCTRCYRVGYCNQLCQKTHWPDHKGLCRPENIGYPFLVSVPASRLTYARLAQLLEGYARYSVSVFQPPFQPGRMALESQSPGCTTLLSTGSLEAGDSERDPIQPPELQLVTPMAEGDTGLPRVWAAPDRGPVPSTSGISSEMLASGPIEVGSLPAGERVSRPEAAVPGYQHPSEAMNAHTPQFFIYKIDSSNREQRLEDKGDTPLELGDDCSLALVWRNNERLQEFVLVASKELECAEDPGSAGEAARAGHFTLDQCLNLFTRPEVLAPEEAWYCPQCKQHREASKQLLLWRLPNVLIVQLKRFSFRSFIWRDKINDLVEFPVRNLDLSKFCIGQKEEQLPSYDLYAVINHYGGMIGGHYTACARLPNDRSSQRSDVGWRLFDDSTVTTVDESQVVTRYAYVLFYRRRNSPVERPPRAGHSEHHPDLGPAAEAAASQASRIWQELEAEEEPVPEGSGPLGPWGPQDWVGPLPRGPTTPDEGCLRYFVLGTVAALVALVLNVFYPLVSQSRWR
How it was run: (§1)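 Labelled DUBs from HEK293T lysate were NeutrAvidin-enriched, digested with LysC and trypsin, and run by diaPASEF LC-MS/MS. Before that, each 495 µg sample in Tris/CHAPS/IGEPAL buffer with protease inhibitors was treated in triplicate with fragment at 200 µM or vehicle for 3 h, then with Biotin-Ahx-Ub-VS at 0.5 µM final for 1 h. Values are average log2 ratios of fragment over vehicle by unpaired t-test, based on global-median-normalised Spectronaut label-free quantities from proteins with ≥2 unique peptides.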

[2] = biological target: USP24 (UniProt Q9UPU5)
How it was run: as §1

[3] = biological target: T2, USP25 (UniProt Q9UHP3)
T2 sequence (whole entry): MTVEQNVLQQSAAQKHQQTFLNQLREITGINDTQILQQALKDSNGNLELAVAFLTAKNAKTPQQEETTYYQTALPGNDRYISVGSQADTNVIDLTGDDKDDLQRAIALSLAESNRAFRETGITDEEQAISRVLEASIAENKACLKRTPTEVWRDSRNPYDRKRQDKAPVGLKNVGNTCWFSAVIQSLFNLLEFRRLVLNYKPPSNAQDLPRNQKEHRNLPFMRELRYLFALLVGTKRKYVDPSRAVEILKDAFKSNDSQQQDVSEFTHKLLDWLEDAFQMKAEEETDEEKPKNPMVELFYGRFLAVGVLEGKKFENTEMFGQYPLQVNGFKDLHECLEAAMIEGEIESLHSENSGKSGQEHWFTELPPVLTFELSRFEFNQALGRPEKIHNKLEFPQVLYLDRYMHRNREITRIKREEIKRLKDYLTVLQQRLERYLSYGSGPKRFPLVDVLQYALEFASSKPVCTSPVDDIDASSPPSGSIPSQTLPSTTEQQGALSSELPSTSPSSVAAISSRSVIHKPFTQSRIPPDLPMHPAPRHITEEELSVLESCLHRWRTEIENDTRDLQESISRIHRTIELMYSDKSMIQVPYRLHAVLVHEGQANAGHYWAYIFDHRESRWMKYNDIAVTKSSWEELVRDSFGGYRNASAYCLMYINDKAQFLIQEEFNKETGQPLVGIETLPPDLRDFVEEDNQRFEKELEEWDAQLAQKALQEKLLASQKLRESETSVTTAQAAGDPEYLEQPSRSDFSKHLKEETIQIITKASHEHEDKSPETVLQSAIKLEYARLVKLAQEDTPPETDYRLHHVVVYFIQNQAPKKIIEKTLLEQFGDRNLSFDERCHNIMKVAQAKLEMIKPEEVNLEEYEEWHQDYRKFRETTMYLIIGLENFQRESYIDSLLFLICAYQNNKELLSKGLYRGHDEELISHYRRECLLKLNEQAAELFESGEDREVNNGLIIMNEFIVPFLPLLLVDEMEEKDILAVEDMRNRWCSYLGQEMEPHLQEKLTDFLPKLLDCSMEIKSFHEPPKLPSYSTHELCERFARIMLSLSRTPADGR
How it was run: as §1

[4] = biological target: T3, USP28 (UniProt Q96RU2)
T3 sequence (whole entry): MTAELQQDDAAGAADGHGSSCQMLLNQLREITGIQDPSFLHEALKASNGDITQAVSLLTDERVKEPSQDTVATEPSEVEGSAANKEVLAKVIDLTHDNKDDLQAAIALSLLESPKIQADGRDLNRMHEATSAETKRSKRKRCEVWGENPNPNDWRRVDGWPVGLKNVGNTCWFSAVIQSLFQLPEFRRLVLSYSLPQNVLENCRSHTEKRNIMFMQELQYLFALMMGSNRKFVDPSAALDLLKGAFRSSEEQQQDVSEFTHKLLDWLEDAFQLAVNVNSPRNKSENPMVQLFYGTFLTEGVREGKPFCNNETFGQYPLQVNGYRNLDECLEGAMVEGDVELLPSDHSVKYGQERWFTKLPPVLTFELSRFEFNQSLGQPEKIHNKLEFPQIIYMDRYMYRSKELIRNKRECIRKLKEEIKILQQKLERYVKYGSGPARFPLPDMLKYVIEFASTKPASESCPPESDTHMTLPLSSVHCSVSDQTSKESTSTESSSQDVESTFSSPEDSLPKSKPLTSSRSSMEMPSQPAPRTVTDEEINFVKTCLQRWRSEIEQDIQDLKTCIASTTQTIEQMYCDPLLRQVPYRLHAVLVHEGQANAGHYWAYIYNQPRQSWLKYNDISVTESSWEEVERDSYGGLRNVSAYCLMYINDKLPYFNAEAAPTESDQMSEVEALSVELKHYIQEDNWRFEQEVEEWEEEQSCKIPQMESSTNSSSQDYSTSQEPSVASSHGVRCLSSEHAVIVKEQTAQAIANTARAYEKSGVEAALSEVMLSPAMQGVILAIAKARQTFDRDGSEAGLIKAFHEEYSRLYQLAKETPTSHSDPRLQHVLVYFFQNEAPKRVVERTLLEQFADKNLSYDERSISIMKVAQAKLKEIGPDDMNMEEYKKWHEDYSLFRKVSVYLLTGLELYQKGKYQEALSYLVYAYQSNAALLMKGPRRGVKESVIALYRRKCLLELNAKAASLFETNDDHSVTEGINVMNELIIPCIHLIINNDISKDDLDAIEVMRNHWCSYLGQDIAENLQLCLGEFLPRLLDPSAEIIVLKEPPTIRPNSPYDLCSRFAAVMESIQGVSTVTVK
How it was run: as §1

Measured: log2 ratio of Biotin-Ahx-Ub-VS probe labelling

USP24, sequence (Q9UPU5 whole entry): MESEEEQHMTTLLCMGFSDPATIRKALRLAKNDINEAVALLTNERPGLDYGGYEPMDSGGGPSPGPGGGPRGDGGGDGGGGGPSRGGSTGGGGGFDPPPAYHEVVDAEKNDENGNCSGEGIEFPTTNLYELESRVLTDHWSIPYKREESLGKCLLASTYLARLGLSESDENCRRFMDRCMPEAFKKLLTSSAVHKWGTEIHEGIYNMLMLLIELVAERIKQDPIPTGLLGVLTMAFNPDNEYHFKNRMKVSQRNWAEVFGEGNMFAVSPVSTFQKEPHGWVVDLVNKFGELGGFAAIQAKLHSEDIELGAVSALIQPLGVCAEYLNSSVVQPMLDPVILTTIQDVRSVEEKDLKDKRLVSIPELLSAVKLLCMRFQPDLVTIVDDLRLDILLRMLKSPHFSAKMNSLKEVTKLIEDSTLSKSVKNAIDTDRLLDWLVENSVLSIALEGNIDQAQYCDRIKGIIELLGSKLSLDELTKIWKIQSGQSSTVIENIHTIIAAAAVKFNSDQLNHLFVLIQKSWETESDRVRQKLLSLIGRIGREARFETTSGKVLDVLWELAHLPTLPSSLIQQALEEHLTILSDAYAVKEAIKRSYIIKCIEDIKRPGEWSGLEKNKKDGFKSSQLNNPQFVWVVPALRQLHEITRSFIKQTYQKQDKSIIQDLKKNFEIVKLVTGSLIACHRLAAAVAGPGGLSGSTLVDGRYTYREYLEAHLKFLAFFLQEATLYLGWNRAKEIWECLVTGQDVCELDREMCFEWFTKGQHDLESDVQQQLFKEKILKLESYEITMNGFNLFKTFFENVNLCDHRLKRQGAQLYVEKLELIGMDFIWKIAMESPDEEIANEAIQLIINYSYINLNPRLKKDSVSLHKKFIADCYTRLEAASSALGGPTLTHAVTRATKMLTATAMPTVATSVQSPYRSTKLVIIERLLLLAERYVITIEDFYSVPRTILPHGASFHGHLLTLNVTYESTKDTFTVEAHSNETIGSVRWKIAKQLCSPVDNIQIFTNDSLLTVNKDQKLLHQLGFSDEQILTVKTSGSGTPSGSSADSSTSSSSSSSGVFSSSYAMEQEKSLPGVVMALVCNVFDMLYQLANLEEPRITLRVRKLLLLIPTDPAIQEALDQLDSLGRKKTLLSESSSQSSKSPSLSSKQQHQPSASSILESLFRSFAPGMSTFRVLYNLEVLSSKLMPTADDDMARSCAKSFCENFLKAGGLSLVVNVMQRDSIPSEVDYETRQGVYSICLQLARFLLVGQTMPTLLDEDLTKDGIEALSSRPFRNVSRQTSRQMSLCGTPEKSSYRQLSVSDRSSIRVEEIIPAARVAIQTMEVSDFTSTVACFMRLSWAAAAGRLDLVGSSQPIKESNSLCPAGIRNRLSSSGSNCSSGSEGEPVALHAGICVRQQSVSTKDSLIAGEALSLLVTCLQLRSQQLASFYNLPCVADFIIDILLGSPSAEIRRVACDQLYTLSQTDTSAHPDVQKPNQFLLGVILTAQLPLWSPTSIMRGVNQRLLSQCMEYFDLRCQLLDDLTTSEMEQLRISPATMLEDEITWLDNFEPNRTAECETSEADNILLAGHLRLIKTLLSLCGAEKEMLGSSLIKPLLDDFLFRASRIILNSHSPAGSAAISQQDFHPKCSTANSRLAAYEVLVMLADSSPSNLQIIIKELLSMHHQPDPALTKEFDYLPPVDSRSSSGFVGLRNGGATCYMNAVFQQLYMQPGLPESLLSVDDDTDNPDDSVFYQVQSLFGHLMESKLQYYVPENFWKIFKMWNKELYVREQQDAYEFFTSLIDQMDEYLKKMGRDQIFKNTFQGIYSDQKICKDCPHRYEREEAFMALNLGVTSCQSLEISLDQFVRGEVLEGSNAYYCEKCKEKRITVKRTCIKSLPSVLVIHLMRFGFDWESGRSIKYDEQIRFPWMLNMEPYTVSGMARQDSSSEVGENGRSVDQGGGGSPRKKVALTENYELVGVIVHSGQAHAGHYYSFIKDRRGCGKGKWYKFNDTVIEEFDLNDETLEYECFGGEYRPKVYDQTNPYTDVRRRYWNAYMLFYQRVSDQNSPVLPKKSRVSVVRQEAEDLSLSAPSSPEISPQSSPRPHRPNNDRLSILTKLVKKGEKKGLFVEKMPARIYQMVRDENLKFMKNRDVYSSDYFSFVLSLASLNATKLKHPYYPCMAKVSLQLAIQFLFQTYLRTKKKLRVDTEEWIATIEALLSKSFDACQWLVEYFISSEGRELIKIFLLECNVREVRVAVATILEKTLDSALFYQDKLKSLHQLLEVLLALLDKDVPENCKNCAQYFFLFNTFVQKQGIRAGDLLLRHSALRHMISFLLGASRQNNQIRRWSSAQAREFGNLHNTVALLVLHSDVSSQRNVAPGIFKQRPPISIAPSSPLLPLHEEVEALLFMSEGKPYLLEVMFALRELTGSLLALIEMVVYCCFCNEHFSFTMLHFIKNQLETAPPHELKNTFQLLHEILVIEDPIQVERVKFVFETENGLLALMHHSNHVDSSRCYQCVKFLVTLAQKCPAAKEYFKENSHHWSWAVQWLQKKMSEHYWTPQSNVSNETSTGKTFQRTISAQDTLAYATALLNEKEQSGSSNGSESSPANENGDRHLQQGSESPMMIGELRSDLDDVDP

O=C(CCl)NC1CCS(=O)(=O)c2ccccc21 (centres undefined)
inactive: [1] -0.237 | [2] -0.183 | [3] -0.461 | [4] -0.943

From the supplement of paper PMC11732987, “Enantioselective OTUD7B fragment discovery through chemoproteomics screening and high-throughput optimisation” (Communications Chemistry, 2025)
